Experimental data: PubChem BioAssay AID1851 (National Center for Advancing Translational Sciences (NCATS), 2009)
“And” between values parts separate entries of the source, which are not always exact repeats. Identical values can stand only once. The whole screen tested about 16,000 compounds, of which about 5,700 (36%) were called active. Inconclusive results (about 24%) are left out. The list shows a part of the results. A number with no mark means an inactive call. Calls come from the whole dose curve; as a rule, active = well fitted curve in the direction sought with a large enough effect; inconclusive = small, poorly fitted or top-dose-only effect, or effect the other way; inactive = no such curve, though single readings can be large or run the other way.

molecular target: Cytochrome P450 1A2 (Homo sapiens) (UniProt P05177); experiment: Cytochrome panel assay with activity outcomes; conditions: recombinant CYP, pro-luciferin dealkylation, luminescence, p450-cyp1a2; series mostly up to 57.1 µM; activity, negative = inhibition: at the top concentration
Sequence (P05177 whole entry, looked up): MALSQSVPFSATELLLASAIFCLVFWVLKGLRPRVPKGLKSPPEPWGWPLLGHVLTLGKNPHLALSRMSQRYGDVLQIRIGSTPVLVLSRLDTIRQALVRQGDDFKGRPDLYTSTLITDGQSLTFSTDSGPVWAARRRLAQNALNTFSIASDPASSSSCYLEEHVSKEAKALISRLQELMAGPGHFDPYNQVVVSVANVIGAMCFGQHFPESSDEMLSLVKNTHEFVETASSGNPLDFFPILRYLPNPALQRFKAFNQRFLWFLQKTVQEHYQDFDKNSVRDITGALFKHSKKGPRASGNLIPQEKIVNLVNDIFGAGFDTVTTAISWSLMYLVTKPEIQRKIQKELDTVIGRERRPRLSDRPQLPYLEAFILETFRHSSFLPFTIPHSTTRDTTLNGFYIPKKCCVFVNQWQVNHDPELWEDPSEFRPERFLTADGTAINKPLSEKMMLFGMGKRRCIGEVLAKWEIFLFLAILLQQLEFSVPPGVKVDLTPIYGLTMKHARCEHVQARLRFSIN
% is set by controls: 0 for no effect and ±100 for the full control effect.

| SMILES | AC50 | activity, negative = inhibition |
| --- | --- | --- |
| Clc1cc2c(c(CSC3=NCN(CC4CC4)CN3)c1)OCOC2 | 3.16 µM (active) | – |
| O=C(Nc1ccc(OC(=O)c2cccnc2)cc1)c1cccnc1 | – | -22.8% |
| Clc1ccc(-c2cc3ccccc3[nH]2)cc1 | 0.501 µM (active) | – |
| CC1CCCC(n2c(=S)[nH]c3ccccc3c2=O)C1C (stereo not given) | 7.08 µM (active) | – |
| COc1ccc(C(=O)NN)cc1COc1ccc(Br)cc1 | 0.2 µM (active) | – |
| CN(C)Cc1cc(O)c(O)c(CN(C)C)c1 | – | -8.6% [at 11.4 µM] |
| CCOC(=O)CSc1nnc(NC(=O)c2cccc(S(=O)(=O)N3CCCCCC3)c2)s1 | – | 5.01% |
| Clc1ccc(-c2nnc(-c3ccc(Br)cc3)c(N3CCSCC3)n2)cc1 | 1.12 µM (active) | – |
| COc1cc(C)ccc1OCCCOc1ccccc1Cl | 2.51 µM (active) | – |
| Cc1nn(C)c(C(=O)NNC(=S)Nc2ccc(Cl)cc2)c1[N+](=O)[O-] | – | -6.63% |
| COc1cc([C@H](O)C(=O)O)ccc1O | – | -11.9% |
| CC(C)(C)N(NC(=O)Nc1ccccc1)C(=O)c1ccccc1Cl | – | 5.62% |
| COc1c(NC(C)=O)c2ccccc2c2ccccc12 | 0.398 µM (active) | – |
| O=C1CCCN1CC(CN1CCOCC1)Sc1nnnn1-c1ccccc1 (stereo not given) | – | -4.25% |
| CC1(C)N=C(N)N=C(N)N1c1cccc(CSc2ccccc2)c1 | – | -17.2% [at 2.29 µM] |
| C[C@@]12C=CC(=O)C=C1CC[C@@H]1[C@@H]2[C@H](O)C[C@]2(C)[C@@H]1CC[C@]2(O)C(=O)CO | – | -4.7% [at 25.6 µM] |
| CC(=O)N1CC(=O)N(OCc2ccccc2)C1c1ccc(Cl)cc1Cl (stereo not given) | – | 2.24% |
| O=C(c1ccco1)N1CCC2(CC1)CN(Cc1cc(C(F)(F)F)cc(C(F)(F)F)c1)C2 | – | -6.44% |
| Cc1cccc(NC2(C(F)(F)F)N=C(c3ccccc3)NC2=O)n1 (stereo not given) | – | -7.41% |
| NC(N)=N[C@H](CCC(=O)O)C(=O)O | – | -0.3% |
| O=c1[nH]c(=S)c2[nH]c(=O)n(-c3ccccc3)c2[nH]1 | – | -1.84% [at 11.4 µM] |
| O=C(Nc1nnc(C2CC2)s1)C1Cc2ccccc2CN1S(=O)(=O)c1ccccc1F (stereo not given) | 12.6 µM (active) | – |
| COc1cccc(OC)c1OCCCN1CCOCC1 | – | -21.7% |
| COc1cc2cc3c(N)c(C(=O)Nc4sc(C)c(C)c4C#N)sc3nc2cc1OC | – | -27.6% |

| SMILES | AC50 | activity, negative = inhibition |
| --- | --- | --- |
| Cc1cc(C(F)F)n2nc(C(=O)Nc3cccnc3Cl)nc2n1 | – | -20% |
| O=C(O)/C(=C\c1ccc(O)cc1)c1cccc2ccccc12 | – | -10.8% [at 11.4 µM] |
| CCOC(=O)c1sc2nc(CC(=O)OC)nc(NCc3ccc(F)cc3)c2c1C | 14.1 µM (active) | – |
| COc1cc(C)cc(OC)c1/C=C\C(=O)O | – | -6.92% [at 11.4 µM] |
| Clc1ccc(CSc2nccn2Cc2ccccc2)cc1 | 25.1 µM (active) | – |
| CN(CCc1ccccn1)c1ccc2c(c1)C(=O)c1ccccc1-2 | 0.158 µM (active) | – |
| C/C(=N/NC(=O)Cc1cccn1C)c1ccccc1 | 20 µM (active) | – |
| c1ccc(C(CCN2CC3CCC(CC3)C2)c2ccccc2)cc1 | – | 9.33% [at 11.4 µM] |
| FC(F)(F)c1ccc(/C=N/N2CCN(Cc3cccc4ccccc34)CC2)cc1 | – | -19.8% |
| CC[C@@H](c1ccccc1)n1c(=O)n2n(c1=O)[C@H]1[C@H](O)[C@H]3O[C@@H]3/C(=N/OCc3ccccc3)[C@@H]1CC2 | – | -0.045% [at 11.4 µM] |
| Cc1ccc(N=Nc2c(O)c3ccccc3[nH]c2=O)c(S(=O)(=O)N(C)C)c1 | – | -14.6% [at 2.29 µM] |
| O=C(Cn1c(-c2cscn2)nc2ccccc21)Nc1cc(F)ccc1F | 2.51 µM (active) | – |
| COc1ccc(C2C(=O)N(C3CCCCCC3)CC(=O)N2Cc2ccccc2)cc1OC (stereo not given) | – | -14.6% |
| N[C@@H](Cc1[nH]nc2ccccc12)C(=O)O | – | -19.1% [at 11.4 µM] |
| Fc1ccc(Nc2ccnc(-c3ccc4c(c3)OCO4)n2)cc1 | 0.631 µM (active) | – |
| Cc1ccc(CSc2nnc([C@@H]3CCCN3)o2)cc1 | 15.8 µM (active) | – |
| O=c1[nH]c(SCc2c(Cl)c(Cl)c(Cl)c(Cl)c2Cl)nc(=S)[nH]1 | 1 µM (active) | – |
| O=C(NCCCN1CCN(Cc2ccccc2)CC1)C1CCN(S(=O)(=O)N2CCCC2)CC1 | – | -6.36% |
| O=C(O)Cc1c(O)ccc2ccccc12 | – | -9.69% [at 11.4 µM] |
| COc1cc(CNn2nnnc2N)ccc1OCc1c(Cl)cccc1Cl | 7.08 µM (active) | – |
| COc1cc(/C=C(\C#N)C(=O)NCC2CCCO2)c([N+](=O)[O-])cc1OC (stereo not given) | 4.47 µM (active) | – |
| CC(=O)Nc1ccc(S(=O)(=O)NC(CC(=O)NCCCN2CCOCC2)C(C)C)cc1 (stereo not given) | – | 1.91% |
| CO[C@]1(C2=NCCN2)COc2ccccc2O1 | – | -19% |
| Cc1cccn2c(=O)c(C=NCc3ccco3)c(Nc3ccc(SC(F)F)cc3)nc12 | 0.562 µM (active) | – |

| SMILES | AC50 | activity, negative = inhibition |
| --- | --- | --- |
| Cc1ccc(CNC(=O)COC(=O)c2cnccn2)cc1 | 10 µM (active) | – |
| COc1ccc(C(C)=O)c(OC(=O)c2ccco2)c1 | 2 µM (active) | – |
| Cc1ccc2c(c1)N(CCC(=O)NCc1cccnc1)C(=O)CO2 | 3.16 µM (active) | – |
| CCOC(=O)C1C(=O)NC(C)C1c1ccccc1 (stereo not given) | 12.6 µM (active) | – |
| Cc1c(NC(=O)CSc2nnnn2C)c(=O)n(-c2ccccc2)n1C | – | 16.8% |
| Fc1ccc(C2=Nn3c(Cc4ccccc4F)nnc3SC2)cc1 | 0.355 µM (active) | – |
| Cc1ccc(-n2c(O)cnc2Nc2nc(C)cc(C)n2)cc1 | 5.01 µM (active) | – |
| Cc1ccccc1OC1C(=O)N(Cc2ccc3c(c2)OCO3)C1c1sccc1C (stereo not given) | 3.16 µM (active) | – |
| N#Cc1c(N2CCN(C(=O)c3ccccc3Cl)CC2)nc(-c2ccccc2)c2c1CCCC2 | – | -15.6% |
| CCN(CC)c1ccc(NC(=O)c2cnn(CC)c2)cc1 | – | -3.68% |
| CCOC(=O)c1[nH]c2cc(OC)c(OC)cc2c1NC(=O)c1ccc2c(c1)OCO2 | 2.24 µM (active) | – |
| O=C(O)c1cccnc1SCC(=O)N1CCCCCC1 | – | -7.56% |
| CCC(C)N1C(=O)C2C(C(=O)Nc3cccc(OC)c3)C3C=CC2(O3)C1C(=O)NC1CCCCC1C (stereo not given) | – | -4.89% |
| CCOC(=O)c1sc(C)c(C(=O)NCC(C)(C)CN(C)C)c1N | – | -3.26% |
| CCCCN(C)CCCNC(=O)CS(=O)Cc1nc(-c2ccc(OC)c(OC)c2)oc1C (stereo not given) | – | -23.9% |
| CCCNC(=O)OC[C@@H]1O[C@H](CCO/N=C(\C)CCN2CCc3nc(-c4ccccc4)c(-c4ccccc4)cc3C2)C=C[C@@H]1Oc1ccc(OC)cc1 | – | -4.45% [at 11.4 µM] |
| [O-][N+]1(CC[N+]2([O-])CCCCC2)CCCCC1 | – | -3.29% [at 11.4 µM] |
| O=C1O[C@H](CN2CCOCC2)CN1/N=C\c1ccc([N+](=O)[O-])o1 | – | -16.3% [at 25.6 µM] |
| Cc1cc(C)c(C#N)c(Oc2ccccc2)n1 | 3.16 µM (active) | – |
| COc1cccc(OC)c1OCCNC[C@@H]1COc2ccccc2O1 | 12.6 µM (active) and 25.1 µM (active) | – |
| CCCCc1cc(=O)oc2cc(OCC(=O)N(CC)CC)ccc12 | 12.6 µM (active) | – |
| COc1ccc(NC(=O)N2CC3(CCN(C(=O)c4cnccn4)CC3)C2)cc1 | – | -0.562% |
| Cc1cc(N2CCN(c3nc4ccccc4s3)CC2)n2ncnc2n1 | 15.8 µM (active) | – |
| CC(=O)N[C@@H](c1ccccc1)[C@]1(C)C[C@H]1[C@@H](C)C(=O)Nc1ccc2ccccc2c1 | 12.6 µM (active) | – |

| SMILES | AC50 | activity, negative = inhibition |
| --- | --- | --- |
| O=C1C[C@@H](O)[C@@H](O)[C@@H]2[C@H]3C(=O)N(c4ccc(F)cc4F)C(=O)[C@@H]3CC[C@@H]12 | – | -7.03% [at 11.4 µM] |
| Cc1cc(-c2n[nH]c(=S)o2)c(C)n1-c1ccccc1 | 14.1 µM (active) | – |
| Clc1ccc(Cl)c(SCCCN2CCNCC2)c1 | 0.501 µM (active) | – |
| Cn1ncc2c(NCCc3ccccc3)nc(Cl)nc21 | 2.51 µM (active) | – |
| N#CCCn1cc(/C=N/O)c(-c2ccc(Cl)cc2)n1 | 0.891 µM (active) | – |
| CNCCCCCCCCSc1nc(C(C)C)ccc1C(=O)c1cccs1 | 31.6 µM (active) | – |
| NC(=O)CNC(=O)[C@@H]1CC2(CC(c3cccc([N+](=O)[O-])c3)=NO2)CN1C(=O)c1ccccc1 (stereo not given in full) | – | 15.4% |
| Clc1ccc(SCc2cc(-c3ccccc3)no2)cc1 | 6.31 µM (active) | – |
| Cc1ccc(C(C(=O)NCc2ccco2)N(C(=O)CNC(=O)c2cccs2)c2ccc(C)cc2)cc1 (stereo not given) | – | -2.44% |
| COc1ccccc1CNc1nc(-c2ccccc2CN(C)C)nc2ccccc12 | 0.794 µM (active) | – |
| COc1ccc(NC(=O)CCOc2ccccc2)cc1 | 3.55 µM (active) | – |
| COc1ccc(NC(=O)C2CC(=O)NC3=C2C(=O)CC(C)(C)C3)cc1 (stereo not given) | – | -2.7% |
| Cc1cc2ccccc2c[n+]1CC(O)C[n+]1cc2ccccc2cc1C | – | -17.4% [at 11.4 µM] |
| Cc1cc(-c2cccs2)nc(-n2cccc2)n1 | 3.16 µM (active) | – |
| CC(C)(C)c1cc(C(=O)O)c(CN2CCCCC2)o1 | – | -9.17% |
| CN1CCC(=C2c3ccccc3CCc3sccc32)CC1 | – | -6.82% [at 25.6 µM] |
| COC(=O)[C@@]1(Cc2ccc(OC)cc2)[C@H]2c3cc(C(=O)N4CCCC4)n(Cc4cc(F)cc5c4OCOC5)c3C[C@H]2CN1C(=O)c1ccccc1 | – | -16.7% |
| COc1cc(/C=N/NC(=O)c2cccnc2)ccc1OC(=O)c1ccc2c(c1)OCO2 | – | -25.7% |
| O=C(Nc1cccn2ncnc12)c1ccc(Cl)cc1Cl | – | -14.8% |
| CSc1nsc(SC)c1NC(=O)OCc1ccccc1 | 10 µM (active) | – |
| CC(C)NC(=O)N1CCC2(CC1)CCN(C(=O)c1cccn1C)CC2 | – | 6.26% |
| COc1ccc(Oc2ncc3nc(-c4cccs4)c(=O)n(-c4ccccc4)c3n2)cc1 | 3.16 µM (active) | – |
| Cn1cccc1C(=O)N1CCC2(CCN(C(=O)Nc3cccc(F)c3)CC2)CC1 | – | -10.7% |
